Assay [1] has as its target Fibroblast growth factor receptor 4 (Homo sapiens) (UniProt P22455). Particulars: at 1 µM.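 Also: reported figure is the averaged percent inhibition of FGFR4, from the GSK PKIS kinase screening panel.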
In assay [2] the target is Tyrosine-protein kinase Fgr (Homo sapiens) (UniProt P09769). The conditions noted are these: at 0.1 µM.
Assay [3] shares this target. Particulars: at 1 µM.
Assay [4] deals with Vascular endothelial growth factor receptor 1 (Homo sapiens) (UniProt P17948). The conditions noted are these: at 0.1 µM.
Sequence of Vascular endothelial growth factor receptor 1 (Homo sapiens) (P17948 whole entry): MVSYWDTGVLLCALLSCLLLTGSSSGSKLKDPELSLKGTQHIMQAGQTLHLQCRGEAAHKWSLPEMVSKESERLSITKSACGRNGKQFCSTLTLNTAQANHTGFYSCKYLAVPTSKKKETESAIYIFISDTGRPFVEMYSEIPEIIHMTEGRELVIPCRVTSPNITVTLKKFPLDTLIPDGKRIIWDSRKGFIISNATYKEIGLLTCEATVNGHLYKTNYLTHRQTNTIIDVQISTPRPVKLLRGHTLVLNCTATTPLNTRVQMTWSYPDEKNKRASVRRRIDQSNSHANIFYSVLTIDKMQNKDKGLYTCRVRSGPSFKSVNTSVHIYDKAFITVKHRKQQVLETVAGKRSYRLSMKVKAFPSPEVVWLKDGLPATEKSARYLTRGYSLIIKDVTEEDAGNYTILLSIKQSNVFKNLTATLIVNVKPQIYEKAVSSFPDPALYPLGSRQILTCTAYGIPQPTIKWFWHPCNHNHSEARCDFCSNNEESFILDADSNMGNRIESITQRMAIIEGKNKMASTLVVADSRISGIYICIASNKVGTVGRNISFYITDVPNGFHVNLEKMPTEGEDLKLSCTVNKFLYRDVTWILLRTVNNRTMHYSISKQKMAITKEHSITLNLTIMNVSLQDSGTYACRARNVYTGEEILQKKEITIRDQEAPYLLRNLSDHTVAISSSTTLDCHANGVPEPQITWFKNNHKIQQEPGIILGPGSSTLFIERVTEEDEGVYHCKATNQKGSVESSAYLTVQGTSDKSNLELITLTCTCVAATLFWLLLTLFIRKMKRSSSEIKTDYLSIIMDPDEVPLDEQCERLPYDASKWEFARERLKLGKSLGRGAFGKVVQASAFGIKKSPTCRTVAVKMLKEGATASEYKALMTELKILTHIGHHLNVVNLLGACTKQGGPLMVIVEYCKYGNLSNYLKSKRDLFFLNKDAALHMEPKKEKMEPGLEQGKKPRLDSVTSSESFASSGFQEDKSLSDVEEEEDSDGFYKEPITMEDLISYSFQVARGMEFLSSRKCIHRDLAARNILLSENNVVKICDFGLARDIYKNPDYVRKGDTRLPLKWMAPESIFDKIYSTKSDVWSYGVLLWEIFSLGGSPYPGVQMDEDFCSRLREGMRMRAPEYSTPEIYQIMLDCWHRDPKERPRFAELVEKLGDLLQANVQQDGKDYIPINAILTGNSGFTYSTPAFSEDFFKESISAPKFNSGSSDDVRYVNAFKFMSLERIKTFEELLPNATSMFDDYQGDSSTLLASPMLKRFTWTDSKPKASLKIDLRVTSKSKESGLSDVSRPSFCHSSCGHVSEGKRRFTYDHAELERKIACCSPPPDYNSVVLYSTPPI
Assay [5] shares this target. Particulars: at 1 µM.
The target in assay [6] is Receptor-type tyrosine-protein kinase FLT3 (Homo sapiens) (UniProt P36888). The conditions noted are these: at 0.1 µM.
For assay [7] the target is unchanged. The conditions noted are these: at 1 µM.
The subject of assay [8] is T1, Receptor-type tyrosine-protein kinase FLT3 (Homo sapiens), P36888 [D835Y].
T1 sequence (whole entry): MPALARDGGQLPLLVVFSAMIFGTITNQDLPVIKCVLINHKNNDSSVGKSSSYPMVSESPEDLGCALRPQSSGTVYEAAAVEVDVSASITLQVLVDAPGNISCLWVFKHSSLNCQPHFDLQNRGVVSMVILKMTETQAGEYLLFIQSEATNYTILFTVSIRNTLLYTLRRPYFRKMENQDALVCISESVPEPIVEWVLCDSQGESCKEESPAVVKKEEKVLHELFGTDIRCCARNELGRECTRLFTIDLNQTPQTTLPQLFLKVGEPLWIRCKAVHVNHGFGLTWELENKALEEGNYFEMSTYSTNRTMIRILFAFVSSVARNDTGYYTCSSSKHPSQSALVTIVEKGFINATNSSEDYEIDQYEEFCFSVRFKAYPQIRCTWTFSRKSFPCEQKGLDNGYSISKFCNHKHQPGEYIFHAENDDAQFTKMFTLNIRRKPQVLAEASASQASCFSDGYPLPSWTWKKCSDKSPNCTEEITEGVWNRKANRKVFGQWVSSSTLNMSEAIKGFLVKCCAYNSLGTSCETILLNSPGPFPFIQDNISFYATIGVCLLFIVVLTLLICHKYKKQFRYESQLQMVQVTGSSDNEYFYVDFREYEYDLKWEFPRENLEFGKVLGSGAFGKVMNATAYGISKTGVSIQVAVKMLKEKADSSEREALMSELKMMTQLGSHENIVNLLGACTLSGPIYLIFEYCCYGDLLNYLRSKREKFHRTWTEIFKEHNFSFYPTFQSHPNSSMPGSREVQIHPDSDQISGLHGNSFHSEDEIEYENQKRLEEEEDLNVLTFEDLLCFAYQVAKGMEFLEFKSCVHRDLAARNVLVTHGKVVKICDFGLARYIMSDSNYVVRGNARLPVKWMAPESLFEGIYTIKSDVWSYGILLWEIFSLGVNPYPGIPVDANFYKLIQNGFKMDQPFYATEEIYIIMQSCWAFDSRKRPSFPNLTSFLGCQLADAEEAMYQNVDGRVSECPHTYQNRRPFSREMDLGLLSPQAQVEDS
The conditions noted are these: at 0.1 µM.

The target of assay [9] is Non-receptor tyrosine-protein kinase TYK2 (Homo sapiens) (UniProt P29597). The conditions noted are these: at 1 µM.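 Also: values are mean percent inhibition of TYK2 kinase.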
Sequence of Non-receptor tyrosine-protein kinase TYK2 (Homo sapiens) (P29597 whole entry): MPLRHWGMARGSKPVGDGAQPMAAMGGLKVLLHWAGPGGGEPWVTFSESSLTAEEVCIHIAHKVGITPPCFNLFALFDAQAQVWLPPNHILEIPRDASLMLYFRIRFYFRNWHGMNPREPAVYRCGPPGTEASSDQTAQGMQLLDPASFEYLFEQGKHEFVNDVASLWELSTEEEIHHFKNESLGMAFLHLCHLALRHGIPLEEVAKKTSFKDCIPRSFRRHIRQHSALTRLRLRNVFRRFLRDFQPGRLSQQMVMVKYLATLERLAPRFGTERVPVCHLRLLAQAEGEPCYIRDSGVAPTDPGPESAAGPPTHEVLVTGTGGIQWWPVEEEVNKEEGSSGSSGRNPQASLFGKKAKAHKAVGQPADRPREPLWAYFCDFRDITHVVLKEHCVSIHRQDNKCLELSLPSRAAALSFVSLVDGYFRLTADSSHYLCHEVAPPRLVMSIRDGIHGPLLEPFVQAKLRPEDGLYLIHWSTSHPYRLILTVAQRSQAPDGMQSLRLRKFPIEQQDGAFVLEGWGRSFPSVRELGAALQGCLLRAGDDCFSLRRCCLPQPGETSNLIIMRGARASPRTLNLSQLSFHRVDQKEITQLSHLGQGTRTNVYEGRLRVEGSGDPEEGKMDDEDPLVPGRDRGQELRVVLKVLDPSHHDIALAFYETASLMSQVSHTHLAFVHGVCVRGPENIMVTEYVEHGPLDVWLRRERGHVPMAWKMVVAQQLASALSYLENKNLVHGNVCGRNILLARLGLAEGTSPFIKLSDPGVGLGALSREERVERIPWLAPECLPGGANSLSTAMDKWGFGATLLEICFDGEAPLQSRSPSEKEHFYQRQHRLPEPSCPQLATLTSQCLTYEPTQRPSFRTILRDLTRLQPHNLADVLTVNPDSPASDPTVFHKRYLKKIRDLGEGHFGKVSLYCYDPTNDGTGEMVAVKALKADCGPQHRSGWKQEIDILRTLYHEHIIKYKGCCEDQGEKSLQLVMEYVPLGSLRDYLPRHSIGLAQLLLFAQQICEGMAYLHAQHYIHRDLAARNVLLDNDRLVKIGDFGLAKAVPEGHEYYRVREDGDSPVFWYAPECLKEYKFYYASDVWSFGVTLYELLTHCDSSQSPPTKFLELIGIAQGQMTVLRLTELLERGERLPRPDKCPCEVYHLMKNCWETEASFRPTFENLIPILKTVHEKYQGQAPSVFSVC
The target in assay [10] is T2, Tyrosine-protein kinase receptor TYRO3 (Homo sapiens) (UniProt Q06418).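 Also: reported percentages are averaged inhibition values of TYRO3 kinase activity.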
T2 sequence (whole entry): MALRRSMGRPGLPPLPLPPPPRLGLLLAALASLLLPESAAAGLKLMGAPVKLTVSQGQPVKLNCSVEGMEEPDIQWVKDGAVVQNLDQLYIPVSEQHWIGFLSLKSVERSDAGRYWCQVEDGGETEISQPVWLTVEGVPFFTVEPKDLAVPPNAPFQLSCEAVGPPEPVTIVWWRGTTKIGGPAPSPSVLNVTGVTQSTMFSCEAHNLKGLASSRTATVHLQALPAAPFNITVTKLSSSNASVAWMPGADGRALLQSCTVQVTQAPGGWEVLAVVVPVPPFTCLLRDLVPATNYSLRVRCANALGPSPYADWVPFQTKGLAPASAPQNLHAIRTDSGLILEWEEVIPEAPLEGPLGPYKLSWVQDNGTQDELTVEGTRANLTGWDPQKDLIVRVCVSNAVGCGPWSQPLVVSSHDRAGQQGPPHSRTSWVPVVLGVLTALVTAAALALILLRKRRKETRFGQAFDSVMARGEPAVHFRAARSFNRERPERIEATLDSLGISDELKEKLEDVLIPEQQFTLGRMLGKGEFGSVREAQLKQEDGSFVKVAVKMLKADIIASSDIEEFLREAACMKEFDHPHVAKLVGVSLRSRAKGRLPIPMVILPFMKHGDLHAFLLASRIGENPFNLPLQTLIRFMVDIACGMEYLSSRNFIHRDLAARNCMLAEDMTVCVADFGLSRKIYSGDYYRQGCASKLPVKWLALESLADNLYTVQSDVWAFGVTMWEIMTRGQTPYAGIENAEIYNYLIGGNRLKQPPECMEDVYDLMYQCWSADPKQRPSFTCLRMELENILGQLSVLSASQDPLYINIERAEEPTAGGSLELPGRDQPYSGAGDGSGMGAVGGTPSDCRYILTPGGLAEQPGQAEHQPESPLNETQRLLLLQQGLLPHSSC
The conditions noted are these: at 0.1 µM.

The structures appear in SMILES notation.

Sequence of Tyrosine-protein kinase Fgr (Homo sapiens) (P09769 2-529 limits assumed): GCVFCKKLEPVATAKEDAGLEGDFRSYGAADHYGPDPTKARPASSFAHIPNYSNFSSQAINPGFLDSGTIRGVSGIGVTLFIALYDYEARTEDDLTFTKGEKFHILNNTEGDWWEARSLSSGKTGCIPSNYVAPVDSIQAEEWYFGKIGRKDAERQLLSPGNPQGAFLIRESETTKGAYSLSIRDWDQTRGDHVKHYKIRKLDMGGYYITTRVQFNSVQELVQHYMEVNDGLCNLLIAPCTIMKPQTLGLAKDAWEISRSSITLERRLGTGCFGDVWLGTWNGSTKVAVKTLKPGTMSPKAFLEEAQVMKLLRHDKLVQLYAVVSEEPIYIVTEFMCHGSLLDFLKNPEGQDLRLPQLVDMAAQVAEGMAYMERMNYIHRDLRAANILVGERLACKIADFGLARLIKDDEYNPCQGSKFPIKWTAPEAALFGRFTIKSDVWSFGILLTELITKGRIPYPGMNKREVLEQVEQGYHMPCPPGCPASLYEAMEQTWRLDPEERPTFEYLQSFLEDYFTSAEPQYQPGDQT
Sequence of Fibroblast growth factor receptor 4 (Homo sapiens) (P22455 22-802 limits assumed): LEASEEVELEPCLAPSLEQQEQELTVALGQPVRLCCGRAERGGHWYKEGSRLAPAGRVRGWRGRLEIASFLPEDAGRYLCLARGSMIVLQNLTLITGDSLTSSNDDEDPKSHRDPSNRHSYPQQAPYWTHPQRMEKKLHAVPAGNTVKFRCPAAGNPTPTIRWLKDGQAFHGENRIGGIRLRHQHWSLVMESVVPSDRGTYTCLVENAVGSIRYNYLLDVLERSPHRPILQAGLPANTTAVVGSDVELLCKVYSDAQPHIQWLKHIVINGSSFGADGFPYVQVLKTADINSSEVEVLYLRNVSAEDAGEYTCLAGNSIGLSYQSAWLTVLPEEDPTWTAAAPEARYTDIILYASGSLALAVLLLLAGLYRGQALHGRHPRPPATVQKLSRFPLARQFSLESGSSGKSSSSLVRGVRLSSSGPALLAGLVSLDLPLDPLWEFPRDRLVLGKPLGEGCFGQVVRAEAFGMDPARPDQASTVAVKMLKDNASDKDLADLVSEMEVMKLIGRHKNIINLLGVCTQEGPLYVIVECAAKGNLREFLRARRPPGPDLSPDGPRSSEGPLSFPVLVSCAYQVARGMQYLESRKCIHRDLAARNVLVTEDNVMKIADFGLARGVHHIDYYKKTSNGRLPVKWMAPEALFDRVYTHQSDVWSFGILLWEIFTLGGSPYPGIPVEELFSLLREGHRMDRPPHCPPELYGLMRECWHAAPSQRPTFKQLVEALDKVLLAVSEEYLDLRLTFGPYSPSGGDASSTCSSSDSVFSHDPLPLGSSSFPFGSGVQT

Usually inhibition stands for the change of the read-out against control, counted positive when it falls. Consider `Cc1ccc(C(=O)NC2CCCCC2)cc1-c1ccc(C(=O)NCC2CC2)cc1`, for which the inhibition in assay [1] worked out at 2.89%; in assay [2], 2.07%; in [3], 5.25%; in [4] it was 2.97%; in assay [5], 2.09%; in [6], 0.22%. Moreover, the inhibition is -0.64% in assay [7], -1.58% in [8], -2.34% in assay [9] and 1.42% in [10].

For the molecule `COc1cc(C=NNc2ncnc3c2cnn3-c2ccccc2)ccc1O`, the inhibition in assay [1] was 3.32%; in assay [2] it was 12.8%; in assay [3], 49.6%; in [4], 3.24%; in assay [5], 15.1%; in assay [6] it was 15.6%. Further, the inhibition in [7] was found to be 54.6%; in assay [8], 17.7%; in assay [9], 0.57%; in assay [10], 5.56%.

Consider `O=C1NC(=O)C(c2cccc(Cl)c2)=C1Nc1ccc(O)c(Cl)c1`, for which the inhibition in assay [1] was 2.43%; in assay [2] it was -2.2%; in [3] it was 3.74%; in [4], 0.72%; in [5], 1.36%; in assay [6], -1.02%. The inhibition in [7] is 0.95%; in assay [8], -6.93%; in assay [9] it was 20%; in assay [10], -0.43%.

With `O=C1NC(=O)C(c2ccccc2Cl)=C1Nc1cccc(O)c1`, the inhibition in [1] amounted to 0.13%; in assay [2], 1.27%; in [3], 2.07%; in assay [4] it was 0.36%; in assay [5], 0.77%; in [6], 2.15%. For the same molecule, the inhibition was 2.8% in [7], 3.17% in assay [8], -2.87% in [9] and 1.29% in [10].

Take `Cn1cc(C=C2C(=O)Nc3cccnc32)c2ccccc21`: the inhibition turned out to be 14.1% in [1]; 7.5% in [2]; 44% in assay [3]; 1.42% in [4]; 13.1% in assay [5]; 20.3% in assay [6]. For the same molecule, the inhibition in assay [7] stood at 66.2%; in [8], 32.7%; in [9], 0.73%; in [10] it was 2.36%.

`Nc1nc(-c2ccc3c(c2)C(=Cc2cc(Br)c(O)c(Br)c2)C(=O)N3)cs1`: the inhibition was 3.96% in assay [1]; -0.02% in [2]; 5.44% in assay [3]; -0.63% in [4]; 0.2% in assay [5]; -3.03% in assay [6]. Besides, the inhibition is 0.66% in assay [7], -2.57% in assay [8], 2.43% in assay [9] and -0.46% in [10].

Turning to `CC(=O)Nc1cccc(C#Cc2cncnc2Nc2ccc(OCc3cccc(F)c3)c(Cl)c2)n1`, the inhibition in assay [1] was 0.7%; in [2], 4.5%; in [3], 3.79%; in assay [4], -1.03%; in assay [5] it was -0.69%; in assay [6], -2.34%. In addition, the inhibition in [7] is -0.61%; in [8], 1.25%; in assay [9] it was 2.39%; in assay [10], 0.18%.

Turning to `CCn1c(-c2nonc2N)nc2c(C#CC(C)(C)O)nc(OC[C@@H](N)c3ccccc3)cc21`, the inhibition is 0.19% in [1]; 5% in [2]; 10.2% in [3]; 5.16% in [4]; 33.9% in assay [5]; -0.98% in [6]. For the same molecule, the inhibition in assay [7] is -0.75%; in assay [8], -1.79%; in assay [9], 0.35%; in assay [10] it was -0.52%.

For `COc1cccc(-n2ncc3c(N/N=C/c4cccc(F)c4)ncnc32)c1`, the inhibition in assay [1] is -5.17%; in [2] it was 7.31%; in assay [3], 32.6%; in [4], -0.74%; in assay [5] it was 3.31%; in [6] it was 0.44%. The inhibition in [7] was 6.78%; in assay [8], 9.42%; in assay [9] it was -0.15%; in assay [10], 3.08%.

With `NS(=O)(=O)c1cccc(-c2ccc3c(NC(=O)C4CC4)n[nH]c3c2)c1`, the inhibition in assay [1] is -0.5%; in assay [2], -1.55%; in assay [3] it was -0.19%; in [4], -1.03%; in assay [5], -0.85%; in assay [6], 0.61%. Further, the inhibition in assay [7] was -0.59%; in assay [8], -3.17%; in [9], 1.94%; in assay [10], -0.52%.

Regarding `COc1ccc2cc(-c3c(-c4ccncc4)nc(-c4ccc([S+](C)[O-])cc4)n3C)ccc2c1` (stereo not given), the inhibition was 1.73% in assay [1]; 1.14% in assay [2]; 6.14% in assay [3]; -2.5% in [4]; -1.05% in assay [5]; 1.98% in assay [6]. For the same molecule, the inhibition is 1.93% in assay [7], -0.4% in assay [8], -4.84% in assay [9] and 0.64% in assay [10].

As for `CCn1c(-c2nonc2N)nc2cncc(C(=O)N3CC[C@H](N)C3)c21`, the inhibition is 0.42% in [1]; 3.4% in assay [2]; 1.29% in assay [3]; -0.71% in assay [4]; 4.67% in [5]; 1.58% in assay [6]. Also, the inhibition is 1.11% in [7], -5.73% in assay [8], -0.04% in [9] and 4.09% in [10].

For the molecule `COC(=O)Nc1nc2cc(Oc3ccc(NC(=O)Nc4cccc(C(=O)O)c4)cc3)ccc2[nH]1`, the inhibition in assay [1] was -1.22%; in assay [2], 3.78%; in assay [3] it was 6.34%; in assay [4] it was 3.38%; in assay [5] it was 8.22%; in [6], 1.16%. Moreover, the inhibition in assay [7] is 5.75%; in assay [8], 3.31%; in [9], -0.42%; in assay [10] it was 0.5%.

Take `COC(=O)Nc1nc2cc(Oc3cccc(NC(=O)Nc4cc(C(F)(F)F)ccc4F)c3)ccc2[nH]1`: the inhibition in assay [1] is 0.74%; in [2], 1.17%; in assay [3], 3.3%; in assay [4], 2.97%; in assay [5], 25.7%; in assay [6], -3.12%. In addition, the inhibition in assay [7] is 3.93%; in [8], 1.62%; in assay [9] it was 1.94%; in assay [10], -1.36%.

Consider `COc1cc2ncn(-c3cc(OCc4ccccc4C(F)(F)F)c(C(N)=O)s3)c2cc1OC`, for which the inhibition is -1.16% in [1]; 4.79% in assay [2]; 14.6% in [3]; 1.92% in assay [4]; 9.39% in assay [5]; 0.06% in [6]. For the same molecule, the inhibition in [7] was 9.95%; in [8] it was 9.27%; in assay [9] it was -6.76%; in assay [10], 3.15%.

For `NC(=O)c1cccc(Nc2nccc(Nc3cccc4[nH]ncc34)n2)c1`, the inhibition in [1] was 6.94%; in assay [2] it was 53.6%; in assay [3], 76.7%; in assay [4], 2.24%; in assay [5] it was 29.2%; in assay [6], 6.63%. In addition, the inhibition in assay [7] worked out at 48%; in assay [8] it was 10.4%; in assay [9], 39.1%; in [10], 9.98%.

On to `Cc1cccc(-c2n[nH]cc2-c2ccc3ncccc3n2)n1`, for which the inhibition in assay [1] was 1.18%; in assay [2], 2.06%; in assay [3] it was 4.41%; in [4], 3.33%; in [5], 29.2%; in assay [6], -1.33%. Besides, the inhibition in assay [7] was -0.33%; in [8], -5.04%; in assay [9], 0.67%; in assay [10], 0.27%.
